Experimental data from PubChem BioAssay.
Inconclusive results are not listed. Activity calls are given as the source filed them. Unless noted, no stated cut-off is given here; in the data, active means inhibition above about 80%; inactive means the rest.

Experiments:
[1] = growth inhibition of DIPG glioma cells, dose response, cell-based, SU-DIPG-XVII, MIPE5.0, CellTiter-Glo, qHTS (AID 1347060; cut-off not given, nearly all actives have AC50 up to about 26 µM;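 further: cells exposed to compound for 48 hours before viability readout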); conditions: SU-DIPG-XVII viability, CellTiter-Glo ATP luminescence
[2] = growth inhibition of DIPG glioma cells, dose response, cell-based, SU-DIPG-XIII, MIPE5.0, CellTiter-Glo, qHTS (AID 1347064; cut-off not given, nearly all actives have AC50 up to about 23 µM;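 further: cells exposed to compound for 48 hours before the viability read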); conditions: SU-DIPG-XIII viability, CellTiter-Glo ATP luminescence
[3] = viability loss in pontine glioma line – cell-based, SU-DIPG-XXV, MIPE5.0, CellTiter-Glo, qHTS, dose response (AID 1347065; cut-off not given, nearly all actives have AC50 up to about 26 µM;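 further: cells exposed to compound for 48 hours before ATP readout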); conditions: CellTiter-Glo ATP luminescence
[4] = JHH-DIPG-1 glioma cell viability, MIPE5.0 library, CellTiter-Glo luminescence, qHTS (AID 1347067; cut-off not given, nearly all actives have AC50 up to about 26 µM;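 further: cells exposed to compound for 48 hours before readout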); conditions: JHH-DIPG-1 glioma viability, CellTiter-Glo ATP luminescence
[5] = SU-DIPG-XXV glioma cell viability, MIPE5.0 library, qHTS (AID 1347068; cut-off not given, nearly all actives have IC50 up to about 30 µM;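 further: cells exposed to compound for 48 hours before viability readout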)
[6] = sensitizers of A549 cells to miR-34 induction, primary screen, imaging, A549 dox-inducible miR-34, nuclei and caspase counts (AID 1347080;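 active means compounds whose cell count with miR-34 switched on is under 0.7 times the count with it off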); conditions: A549 miR-34 inducible, Hoechst nuclei count, 48 h
[7] = survival rescue of mitochondrial mutant cells in low glucose, primary screen, MELAS cybrids, Rieske KO mouse fibroblasts, CellTiter-Glo (AID 1508586;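 active means mean z-score across replicates of 1.96 or higher in either the MELAS or the Rieske mutant cell line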;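 further: z relative to plate mean and SD of compound and empty wells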)
[8] = LFS_MB_P medulloblastoma growth inhibition, cell-based, chromothripsis tumors, cisplatin or BGB combos (AID 1671449); conditions: LFS_MB_P medulloblastoma cells;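 further: cells exposed for 96 hours; 0% = vehicle DMSO and 100% = killing by high DMSO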
[9] = HDN33 neuroblastoma growth inhibition, cell-based, chromothripsis tumors, cisplatin or BGB combos (AID 1671450); conditions: HDN33 neuroblastoma cells, stronger effect = higher value;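 further: cells exposed to compound for four days; 0% = vehicle DMSO and 100% = cell killing by high DMSO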
[10] = ICB984 medulloblastoma cell growth inhibition, synergistic combos for chromothripsis tumors, cisplatin or BGB combos (AID 1671451; call rule not given here;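 further: cells exposed for 96 hours before readout; 0% = vehicle DMSO and 100% = killing by high DMSO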); conditions: ICB984 medulloblastoma cells, drug combinations, stronger effect = higher value
[11] = LFS_MB_1R medulloblastoma cell growth inhibition, synergistic combos for chromothripsis tumors, cisplatin or BGB combos (AID 1671452); conditions: LFS_MB_1R medulloblastoma cells, stronger effect = higher value;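 further: cells exposed for 96 hours before readout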
[12] = HTB85 osteosarcoma cell growth inhibition, synergistic combos for chromothripsis tumors, BGB or cisplatin IC20 combos (AID 1671453); conditions: HTB85 osteosarcoma cells, drug combinations, stronger effect = higher value;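 further: cells exposed for 96 hours before readout; 0% = vehicle DMSO and 100% = high DMSO killing control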
[13] = CRL2098 osteosarcoma cell growth inhibition, synergistic combos for chromothripsis tumors, BGB or cisplatin IC20 combos (AID 1671454); conditions: CRL2098 osteosarcoma cells, drug combinations, stronger effect = higher value;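 further: cells exposed for 96 h before readout; 0% = vehicle DMSO and 100% = killing by high DMSO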
[14] = HD-MB03 medulloblastoma cell growth inhibition, synergistic combos for chromothripsis tumors, BGB or cisplatin IC20 combos (AID 1671455; in the data active means inhibition above about 83%;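 further: 0% = vehicle DMSO and 100% = high DMSO as cytotoxic control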); conditions: HD-MB03 medulloblastoma cells, stronger effect = higher value
[15] = UWB1.289 ovarian carcinoma cell growth inhibition, synergistic combos for chromothripsis tumors, BGB or cisplatin combos (AID 1671456); conditions: UWB1.289 ovarian carcinoma cells, stronger effect = higher value;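 further: cells exposed to compound for four days; 0% = vehicle DMSO and 100% = killing by high DMSO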
[16] = MDA-MB-436 breast carcinoma cell growth inhibition, synergistic combos for chromothripsis tumors, BGB or cisplatin combos (AID 1671458; call rule not given here;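 further: cells exposed for 96 hours; 0% = vehicle DMSO and 100% = killing by high DMSO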); conditions: MDA-MB-436 breast carcinoma growth inhibition, drug combinations, stronger effect = higher value
[17] = growth inhibition of BT084 medulloblastoma cells, cell-based, ICGC_MB145, cisplatin and BGB IC40 combos (AID 1671461); conditions: drug combinations, stronger effect = higher value;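 further: cells exposed to drugs for 96 hours; 0% = vehicle DMSO and 100% = high DMSO full killing control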
[18] = growth inhibition of RCMB18 medulloblastoma cells, cell-based, cisplatin and BGB IC40 combos (AID 1671462); conditions: stronger effect = higher value;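 further: cells exposed to compound for four days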
[19] = growth inhibition of CRL1545 osteosarcoma cells, cell-based, cisplatin and BGB IC20 combos (AID 1671464); conditions: stronger effect = higher value;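 further: cells exposed to compound for 96 hours before readout; 0% = vehicle DMSO and 100% = high DMSO killing control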
[20] = measured here: combination with BGB IC40, at 0.05 µM
[21] = measured here: with BGB IC20 combination, at 0.5 µM
[22] = measured here: with cisplatin IC20 combination, at 0.5 µM
[23] = measured here: combination with cisplatin, at 0.5 µM

For `CC(=O)Nc1ccc(C(=O)Nc2ccccc2N)cc1`, which AC50 [1] is on record?
The AC50 was 13.2 µM (active).

What about the AC50 [2] of the same compound?
Its AC50 is 9.34 µM (active).

And the AC50 [3]?
Its AC50 is 9.34 µM (active).

And the AC50 [4]?
Its AC50 is 10.5 µM (active).

What about the IC50 [5] of the same compound?
The IC50 was 10.5 µM (active).

And the fold change ([6]; stronger effect = lower value, cell number ratio, induced over uninduced)?
The fold change was 0.986 (inactive).

And the fold change ([6]; measured here: relative caspase fold change +Dox/-Dox)?
Its fold change is 1.15.

And the cell count ([6]; measured here: total cells with miR-34 induction, stronger effect = lower value)?
The cell count was 4760.

What about the cell count ([6]; measured here: total cells without miR-34 induction) of the same compound?
The cell count was 4820.

And the z-score ([7]; MELAS cybrid survival, CellTiter-Glo 48 h, stronger effect = higher value)?
Its z-score is -0.168 (inactive).

And the z-score ([7]; Rieske KO mouse fibroblast survival, CellTiter-Glo 72 h)?
Its z-score is -0.712.

And the inhibition ([8]; at 0.5 µM, stronger effect = higher value)?
Its inhibition is 88.2% (active).

And the inhibition ([8]; measured here: combination with BGB IC20, at 0.005 µM)?
Its inhibition is -32.9%.

What about the inhibition ([8]; measured here: combination with BGB IC40, at 0.005 µM) of the same compound?
The inhibition was 90.3%.

What about the inhibition [8, 20] of the same compound?
The inhibition was -22.7%.

What about the inhibition ([8]; measured here: combination with cisplatin, at 0.5 µM, stronger effect = higher value) of the same compound?
The inhibition was 113%.

And the inhibition ([8]; measured here: combination with cisplatin, at 5 µM, stronger effect = higher value)?
The inhibition was 85.2%.

What about the inhibition ([9]; BGB combo, at 5 µM) of the same compound?
The inhibition was 47.2%.

What about the inhibition ([9]; at 0.5 µM) of the same compound?
The inhibition was 8.49% (inactive).

And the inhibition ([9]; cisplatin combo, at 5 µM)?
The inhibition was 53.7%.

And the inhibition [9, 21]?
Its inhibition is 4.99%.

What about the inhibition [9, 22] of the same compound?
Its inhibition is 18.6%.

What about the inhibition ([9]; single agent, at 5 µM) of the same compound?
Its inhibition is 41.8%.

And the inhibition ([10]; BGB IC20 combo, at 0.005 µM)?
Its inhibition is -11.5%.

What about the inhibition ([10]; BGB IC40 combo, at 0.005 µM) of the same compound?
The inhibition was -4.35%.

And the inhibition ([10]; BGB IC40 combo, at 0.05 µM)?
Its inhibition is 23.2%.

And the inhibition ([10]; at 0.5 µM)?
The inhibition was -24.7% (inactive).

And the inhibition ([10]; cisplatin combo, at 0.05 µM)?
Its inhibition is 19.5%.

And the inhibition ([10]; cisplatin combo, at 0.5 µM)?
Its inhibition is -38.2%.

And the inhibition ([10]; cisplatin combo, at 5 µM)?
The inhibition was -5.64%.

What about the inhibition ([10]; measured here: 5 uM single agent, at 5 µM) of the same compound?
The inhibition was -13.9%.

And the inhibition ([11]; at 0.5 µM)?
The inhibition was -13.9% (inactive).

What about the inhibition [11, 20] of the same compound?
Its inhibition is -36.6%.

What about the inhibition [11, 23] of the same compound?
Its inhibition is -17.4%.

What about the inhibition ([11]; measured here: combination with cisplatin, at 5 µM) of the same compound?
Its inhibition is 75.4%.

And the inhibition ([12]; at 0.5 µM)?
Its inhibition is 3.06% (inactive).

And the inhibition ([12]; measured here: with BGB IC20, at 0.5 µM)?
The inhibition was 23.1%.

And the inhibition ([12]; measured here: with BGB IC20, at 5 µM)?
Its inhibition is 53.4%.

And the inhibition ([12]; measured here: with cisplatin IC20, at 0.5 µM)?
Its inhibition is -11.1%.

What about the inhibition ([12]; measured here: with cisplatin IC20, at 5 µM) of the same compound?
Its inhibition is 56.6%.

And the inhibition ([12]; single agent, at 5 µM)?
Its inhibition is 37.1%.

And the inhibition ([13]; at 0.5 µM)?
Its inhibition is -31.5% (inactive).

What about the inhibition ([13]; measured here: combination with BGB at IC20, at 0.5 µM) of the same compound?
The inhibition was -48.1%.

And the inhibition ([13]; measured here: combination with cisplatin at IC20, at 0.5 µM)?
The inhibition was -8.49%.

And the inhibition ([14]; at 0.5 µM)?
Its inhibition is -2.82% (inactive).

And the inhibition ([14]; measured here: combo with BGB at IC20, at 0.5 µM)?
Its inhibition is -7.4%.

And the inhibition ([14]; measured here: combo with cisplatin at IC20, at 0.5 µM)?
The inhibition was -4.11%.

What about the inhibition ([15]; at 0.5 µM) of the same compound?
The inhibition was 0.73% (inactive).

And the inhibition ([15]; measured here: inhibition with BGB combination, at 0.05 µM)?
The inhibition was -12.2%.

And the inhibition ([15]; measured here: inhibition with cisplatin combination, at 0.05 µM)?
Its inhibition is -6.67%.

And the inhibition ([16]; at 0.5 µM)?
The inhibition was -2.64% (inactive).

And the inhibition ([16]; measured here: BGB combination, at 0.5 µM)?
The inhibition was 6.02%.

What about the inhibition ([16]; measured here: BGB combination, at 5 µM) of the same compound?
The inhibition was 12.4%.

What about the inhibition ([16]; measured here: cisplatin combination, at 0.5 µM) of the same compound?
The inhibition was -26.9%.

What about the inhibition ([16]; measured here: cisplatin combination, at 5 µM) of the same compound?
The inhibition was 14.4%.

And the inhibition ([17]; at 0.5 µM)?
Its inhibition is 25.3% (inactive).

What about the inhibition ([17]; cisplatin combination, at 0.5 µM) of the same compound?
Its inhibition is 14.2%.

What about the inhibition ([17]; cisplatin combination, at 5 µM) of the same compound?
The inhibition was 63.9%.

What about the inhibition ([17]; measured here: BGB IC40 combination 0.05 uM, at 0.05 µM) of the same compound?
Its inhibition is -33.4%.

What about the inhibition ([17]; single agent, at 5 µM) of the same compound?
The inhibition was 40.7%.

What about the inhibition ([18]; at 0.5 µM) of the same compound?
Its inhibition is 16.2% (inactive).

What about the inhibition ([18]; cisplatin combo, at 5 µM) of the same compound?
Its inhibition is 82.6%.

And the inhibition ([18]; measured here: BGB IC40 combination, at 0.05 µM)?
The inhibition was -4.7%.

And the inhibition [18, 23]?
Its inhibition is 20.8%.

What about the inhibition ([18]; single agent, at 5 µM) of the same compound?
The inhibition was 47.6%.

What about the inhibition ([19]; at 0.5 µM) of the same compound?
Its inhibition is 35.2% (inactive).

And the inhibition [19, 21]?
The inhibition was 11.6%.

And the inhibition [19, 22]?
The inhibition was 46.2%.

And the inhibition ([19]; single agent, at 0.05 µM)?
The inhibition was -7.31%.

What about the inhibition ([19]; single agent, at 5 µM) of the same compound?
Its inhibition is 44%.
